Source: PubChem BioAssay (National Center for Advancing Translational Sciences (NCATS))
HTT prom inh = HTT promoter inhibition | HEK293 HTT promoter firefly luciferase reporter, 24 h | Potency, µM (doses to about 57.5 µM), for inactives: at the highest dose activity change, negative = inhibition, most hits filed as inhibitors | 48,000 tested, 0.93% active; further: potency means the concentration at half of the fitted maximal effect; nearly all actives have a fitted effect of over 50% in size
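Luminescence was read after Dual-Glo reagent and a 10 min room-temperature incubation. Values were normalized to vehicle (0% activity) and zero RLU (-100% activity). Reporter HEK293 cells had been exposed to compounds (up to 57.5 uM final) for 24 h.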
NTMT1 inh = NTMT1 methyltransferase inhibition; Q9BV86; NTMT1 MTase-Glo SAH luminescence, purified enzyme; Potency, µM (series often up to 114 µM), without a hit: at the highest dose activity change, negative = inhibition, most hits filed as inhibitors; 59,000 tested, 2.5% active; AID 1645870;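 further: potency means the concentration at half of the fitted maximal effect; plate controls were DMSO vehicle for no effect and no enzyme for full effect; nearly all actives have a fitted effect of over 65% in size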
Target sequence (Q9BV86 whole entry, looked up): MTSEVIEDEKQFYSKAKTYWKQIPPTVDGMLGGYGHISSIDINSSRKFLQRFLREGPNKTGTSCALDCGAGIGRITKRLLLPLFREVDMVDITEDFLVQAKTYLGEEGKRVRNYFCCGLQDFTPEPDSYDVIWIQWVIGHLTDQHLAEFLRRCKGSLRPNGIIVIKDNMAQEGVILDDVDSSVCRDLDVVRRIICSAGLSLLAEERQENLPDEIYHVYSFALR
DRV1 agonist = activates human resolvin D1 receptor GPR32 | O75388 | CHO-K1 GPR32 beta-arrestin PathHunter luminescence, 90 min; zero percent set by DMSO-only wells | activation, % at 76.9 µM | 48,000 tested, 2.5% active | AID 1346428;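 active means activation of at least 60% and not above a set upper limit, about 1 call in 100 departs from these limits; inconclusive means activation of 40% to 60%, or above that upper limit; inactive means activation under 40%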; further: 0% is about no effect
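CHO-K1 cells stably expressing ProLink-tagged GPR32 and Enzyme Activator-tagged beta-arrestin were seeded at 2,500 cells/well overnight, exposed to compounds for 90 min at 37 °C, then read by beta-Gal complementation chemiluminescence after 1 h detection reagent.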
SKOV3 invasion = ovarian cancer metastasis inhibition, 3D TME model; SKOV3ip1-GFP adhesion/invasion on 3D omental model, fluorescence; Potency, µM (titrated, usually from 45.8 µM), without a hit: at the top dose activity change, negative = inhibition, hits mostly inhibitors; 46,000 tested, 0.1% active; AID 1963576;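 further: potency means the concentration at half of the fitted maximal effect; plate controls were DMSO wells for no effect and tomatine positive control wells for full effect; nearly all actives have a fitted effect of over 65% in size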
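Primary human omental fibroblast/mesothelial 3D culture pre-formed 48 h. SKOV3ip1-GFP cells added with compounds (0.36-46 umol/L), incubated 2 h RT/16 h 37 C, fixed; GFP cells quantified at 488/509 nm.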
HTT-AS act = HTT-AS promoter activation; Potency, µM (titrated, usually from 57.5 µM), for the others: at the highest dose activity change, positive = activation, most hits filed as activators; 48,000 tested, 0.24% active; HEK293 HTT-AS promoter firefly luciferase reporter, 24 h; response scale: percent change from vehicle, -100% = no light; further: potency means the concentration at half of the fitted maximal effect; nearly all actives have a fitted effect of over 55% in size
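HEK293 cells carrying firefly luciferase reporters were seeded at 2,500 per well in Opti-MEM and cultured for 24 h. They were then treated with compounds at up to 57.5 uM final for 24 h at 37 degrees C before Dual-Glo luminescence readout.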
DYRK1A KinaseGlo = inhibitors of human DYRK1A kinase. shares compounds with NTMT1 inh. recombinant DYRK1A, Kinase-Glo ATP depletion luminescence. Potency, µM (doses to about 76.9 µM), without a hit: at the top dose activity change, negative = inhibition, usual class: inhibitors. 100 tested, 80% active. AID 2705
CLK4 inh = CLK4 kinase inhibition, SAR round 2; recombinant Clk4, Kinase-Glo ATP luminescence, 4.5 h; shares compounds with NTMT1 inh; AID 493204; 90 tested, 90% active; Potency, µM (doses to about 76.9 µM), for the others: at the top dose activity, negative = inhibition, most hits filed as inhibitors
Sfp qHTS opt = Sfp PPTase inhibition, chemistry optimization | 230 tested, 78% active | purified Sfp PPTase enzyme activity, qHTS | AID 540350 | Potency, µM (doses to about 114 µM), for the others: at the top dose activity change, negative = inhibition, most hits filed as inhibitors | shares compounds with NTMT1 inh
Bsub HM489 growth = Sfp PPTase inhibitors: growth inhibition of B. subtilis HM489. shares compounds with NTMT1 inh. B. subtilis HM489 (acpS-) growth, BacTiter-Glo, 5 h. Potency, µM (highest dose often 114 µM), for the others: at the highest dose activity change, negative = inhibition, most hits filed as inhibitors. 220 tested, 50% active. AID 540353
Sfp gel opt = Sfp PPTase inhibition, gel-based detection | AID 540355 | shares compounds with NTMT1 inh | 220 tested, 54% active | Potency, µM (highest dose often 250 µM), without a hit: at the highest dose activity change, negative = inhibition, most hits filed as inhibitors | purified Sfp PPTase, gel-based product detection
Sfp gel = confirmation of Bacillus subtilis Sfp PPTase inhibitors. shares compounds with NTMT1 inh. purified Sfp PPTase, gel-based product detection. Potency, µM (highest dose often 250 µM), for the others: top-dose activity change, negative = inhibition, usual class: inhibitors. 45 tested, 90% active. AID 602362
Sfp inh SAR2 = inhibitors of Bacillus subtilis Sfp PPTase, SAR round 2; shares compounds with NTMT1 inh; purified Sfp enzyme, PPTase activity, qHTS; Potency, µM (titrated, usually from 57.1 µM), inactives show at the highest dose activity change, negative = inhibition, actives largely listed as inhibitors; 230 tested, 87% active
hGST ctr = counter-screen for Sfp PPTase inhibitors: hGST A1-1 inhibition; shares compounds with NTMT1 inh; hGST A1-1 enzyme activity counter-screen, qHTS; Potency, µM (top dose mostly 114 µM), without a hit: top-dose activity change, negative = inhibition, usual class: inhibitors; 55 tested, under 10 active
HSD17B4 inh = counter-screen for HPGD inhibitors: human HSD17B4 inhibition. Potency, µM (doses to about 57.1 µM), inactives show at the top dose activity change, negative = inhibition, actives largely listed as inhibitors. purified HSD17B4, estradiol/NAD+, NADH fluorescence. shares compounds with NTMT1 inh. 230 tested, 10% active
ALDH1A1 inh = counter-screen for HPGD inhibitors: human ALDH1A1 inhibition | shares compounds with NTMT1 inh | recombinant ALDH1A1, NADH fluorescence, propionaldehyde/NAD+ | Potency, µM (titrated, usually from 57.1 µM), without a hit: at the highest dose activity change, negative = inhibition, usual class: inhibitors | 230 tested, 93% active | AID 743195
An asterisk follows results filed as active; i = inactive; ? = inconclusive; / = no result given; [ ] = remark or other dose. Most compounds without a hit are left out; they make up all but 4.5% or so of the library. Unless noted, the call rests on the fitted dose curve; in most records, active means well fitted curve in the direction sought with a large enough effect; inconclusive means small, poorly fitted or top-dose-only effect, or another doubt; inactive means no such curve, though single readings can be large; an effect the other way counts as inactive or inconclusive.

SMILES | HTT prom inh | NTMT1 inh | DRV1 agonist | SKOV3 invasion | HTT-AS act | others
Cc1ccsc1CN(C)c1ncnc2ccc(-c3ccc(COC(=O)N(C)C)o3)cc12 | / | / | / | / | / | CLK4 inh=1.46µM*
Cc1cc(C)nc(NC(=S)N2CCN(c3ccncc3)CC2)c1 | / | ? | / | / | / | Sfp qHTS opt=?;Bsub HM489 growth=-19.9%;Sfp gel opt=-6.2%;Sfp inh SAR2=3.24µM*;HSD17B4 inh=6.2%;ALDH1A1 inh=30.4µM*
O=C1CN(C(=O)c2ccc(S(=O)(=O)N3CCCC3)cc2)C(c2ccccc2)c2cc(F)ccc2N1 (stereo not given) | -16.5% | 1.2% | -13.3 | 2.3% | 6.2%
Cc1cc(C)nc(Nc2nnc(N3CCN(c4cccc(C(F)(F)F)c4)CC3)s2)c1 | / | 6.4%[57.5 µM] | / | / | / | Sfp qHTS opt=?;Bsub HM489 growth=41.8µM*;Sfp gel opt=-20.1%;Sfp inh SAR2=14.5µM*;HSD17B4 inh=-20.0%;ALDH1A1 inh=21.5µM*
Cc1nc(CSc2ncnc3ccc(-c4ccc5c(c4)OCO5)cc23)cs1 | / | ? | / | / | / | DYRK1A KinaseGlo=2.6µM*
CN(CC(=O)O)c1ncnc2ccc(-c3ccc4c(c3)OCO4)cc12 | / | -12.7%[57.5 µM] | / | / | / | CLK4 inh=2.32µM*
Cc1cc(C(=O)N2CCN(c3ccccc3F)CC2)c2c(C)nn(-c3ccccc3)c2n1 | ? | 24.5% | -19.6 | 11.8% | -33.6%
COc1ccc(OCC(=O)N(Cc2ccc(C)o2)C2CCS(=O)(=O)C2)cc1 (stereo not given) | -10.3% | ? | -22.7 | -3.3% | -3.4%
CCOC(=O)c1c(C)[nH]c(C)c1S(=O)(=O)N1CCC(C(=O)Nc2cc(C)ccn2)CC1 | -4.6% | -5.5% | -1.7 | i | 2.7%
